Data from ChEMBL document CHEMBL4513216, “Probing the Open Global Health Chemical Diversity Library for Multistage-Active Starting Points for Next-Generation Antimalarials” (ACS Infect Dis, 2020).
About 8,600 (12%) of roughly 69,000 compounds showed an effect of 50% or more. What follows is part of a selection rich in strong results, with near analogues and random picks from the rest.

test system: Plasmodium berghei; experiment: Screen against P. berghei liver stage (PbLuc), transformed with Luciferase, at 10uM; type: functional, HepG2; conditions: tested at 10 uM

| SMILES | INHIBITION [%] |
| --- | --- |
| COc1ccc(C)cc1C(C)NC(=O)CCn1cncn1 (stereo not drawn) | 19.2 |
| CC(C)N(Cc1ccc(C#N)cc1)Cc1nnsc1Cl | 22.4 |
| CCN(CC)c1ccc(NS(=O)(=O)c2cncc(F)c2)cn1 | 46.8 |
| Cc1nc(CO[C@@H]2CN(Cc3nccs3)[C@@H]3COC[C@@H]32)cs1 | -56.3 |
| Nc1c(C(=O)C2CCCN(C(=O)C3CC3)C2)cnn1-c1ccc(F)cc1 (stereo not drawn) | 38.9 |
| Cc1ccc(N2C[C@H]3CCC[C@@H](CN(C)C)[C@H]3C2)nn1 | -10.5 |
| COc1ccccc1C(O)CNC(=O)NCc1csc(C)n1 (stereo not drawn) | 13.3 |
| c1cc(-c2nnc([C@H]3CCN(C4CCOCC4)C3)o2)ccn1 | 54 |
| CN1CCN(Cc2cccc(NCc3ncc[nH]3)c2)CC1 | -13.9 |
| Cc1nc(O)cc(C2CCN(Cc3cccc(F)c3F)C2)n1 (stereo not drawn) | 25 |
| O=C1CC2(CCN(Cc3ccncc3)C2)CN1c1cccc(F)c1 (stereo not drawn) | -11.6 |
| O=C1CN(CC2CC2)Cc2nc(NCCc3ccccn3)sc21 | 23.4 |
| CNC(=O)c1cc2c(nc1NCC1CC1)CCNCC2 | 9.72 |
| Cc1c(S(=O)(=O)N2CCOCC2)cc2c(C)cc(=O)n3c2c1CCC3 | 2.45 |
| O=C(Nc1cc(F)ccc1OCC1CCCO1)N1CCSCC1 (stereo not drawn) | 41.2 |
| Cc1nc(C2CCN(C(=O)COC(C)C)CC2)cc(N2CCOCC2)n1 | 3.96 |
| CCCN1CCC(N2CCC(Cn3cc(CC(C)O)nn3)CC2)CC1 (stereo not drawn) | 25.3 |
| Cc1cccc(NC2CCN(C(=O)Nc3ccc(F)c(F)c3)CC2)n1 | 67.4 |
| CC(=O)N1[C@H](CN(C)C)C[C@@H]2CN(C(=O)c3cccn3C)CC[C@@H]21 | -9.74 |
| COCCN(Cc1ccc(F)cc1Cl)C(=O)c1ccccn1 | 52.4 |
| Cc1cc(C(=O)N(C)C2CCN(C)C2)c2ccc(F)cc2n1 (stereo not drawn) | 21.5 |
| CCc1ccc(-c2cn3c(C(=O)NCC(C)C(=O)NC)csc3n2)cc1 (stereo not drawn) | -147 |
| COC(=O)c1ccoc1CN(C)CC(=O)N(C)C | 22.8 |
| Brc1cnc(NCc2ccccc2N2CCOCC2)nc1 | -31.7 |
| O=C1NCC2CN(Cc3ccccc3OCc3ccccn3)CCN12 (stereo not drawn) | 50.3 |
| Clc1ccc(N2CCC(OCC3CCCCO3)CC2)nc1 (stereo not drawn) | 34.5 |
| CCOC(=O)C1(Cc2ccccc2)CCCN(Cc2nccn2CC)C1 (stereo not drawn) | 35.4 |

| SMILES | INHIBITION [%] |
| --- | --- |
| CN1CCNCC(Cc2cnc3ccccc3c2)C1 (stereo not drawn) | 52.7 |
| Cc1cc(N(C)C)nc(C2(C)CCCN2C(=O)c2ccn(C)n2)n1 (stereo not drawn) | 36.4 |
| O=C(c1cc(Cl)c(Br)[nH]1)N1CCN(Cc2ccco2)CC1 | 63.8 |
| CSc1ccc(-c2noc(CN(Cc3ccccc3)C(C)C)n2)cc1 | 46.1 |
| CCc1nc(C)c(CNC(=O)CCCN2CCCCC2)s1 | 9.87 |
| COC(=O)CNC(=O)N1CCN(c2nc3ccccc3n2C)CC1 | 10.7 |
| Cc1nc(CN2CCCC(NCc3cccc4ccccc34)C2)no1 (stereo not drawn) | -18.8 |
| O=C(NCCCC(=O)N1Cc2ccccc2C1)NCc1ccsc1 | 23.5 |
| O=C1CC(NS(=O)(=O)NCc2ccccc2)CN1c1ccccc1Cl (stereo not drawn) | 55 |
| O=C(NCc1nncn1C1CC1)c1ccccc1Oc1cccnc1 | -18.3 |
| Cc1nn(C)c(C)c1C(=O)NCc1cc(N(C)C)nc2ccccc12 | -21.1 |
| CCC(CC)c1cc(CNC(=O)N2CCCC(C(=O)NC)C2)on1 (stereo not drawn) | 64.6 |
| CN1C(=O)C2(CCN(S(C)(=O)=O)CC2)c2cc(F)ccc21 | 17.7 |
| CCN(C(=O)CN1CCn2c(nnc2C2CC2)C1)C1=CCCCC1 | 51.2 |
| Cc1ccccc1N1CCN(C(=O)CC(C)C)CC1 | 56.5 |
| CCc1noc(CS(=O)(=O)Cc2ccccc2C)n1 | 61.3 |
| Cc1c(C(=O)NC2CCCC2)nnn1-c1ccccc1 | -133 |
| Cc1cnn(CCNCC(O)COc2c(C)ccc(C)c2C)c1 (stereo not drawn) | 52.7 |
| CC(=O)N(C)Cc1ccccc1NC(=O)c1ccccc1C | -19.55 |
| CCC(C)NS(=O)(=O)c1ccc(C(=O)N(C)C2(C#N)CCC2)cc1 (stereo not drawn) | 46.3 |
| COCC(=O)N[C@@H]1CN(Cc2c[nH]nc2-c2cccs2)C[C@H]1O | 6.54 |
| Cc1ccc(NC(=O)CNc2ccccc2C(N)=O)c(C)c1 | 39.1 |
| CC1CC(=O)c2cnc3nc(N4CCOCC4)[nH]c(=O)c3c2C1 (stereo not drawn) | 22 |
| COc1ccc(CNc2cnn(C)c(=O)c2Cl)cc1 | 52.3 |
| Cc1cc(C(F)(F)F)nc(CNC(=O)CCCN2CCCCC2)n1 | 48 |
| O=C(c1ccnnc1)N1C[C@H]2CN(Cc3cccc(F)c3)C(=O)[C@H]2C1 | 34.6 |
